Measured values as given in PubChem BioAssay (Tox21).
Unmarked numbers belong to inactive results. Records with an inconclusive call do not appear. A call without a number means that no potency is given here. Active and inactive are the calls of the source. Unless noted, calls follow the shape of the full dose curve.

Columns and labels:
[1] = Nuclear factor erythroid 2-related factor 2/antioxidant responsive element (Nrf2/ARE) small molecule agonists: qHTS cell viability counter screen in human keratinocytes (AID 1919968; active = well fitted curve in the direction sought with a large enough effect in the repeat runs; an effect the other way counts as inactive or inconclusive; also: nearly all actives have a fitted effect of over 55% in size; also: potency is read from the fitted curve at half-maximal effect)
Method in brief: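 Measured as CellTiter-Fluor fluorescence, this readout tracks cytotoxicity in the same wells as the ARE-luciferase screen. HaCaT reporter cells (1,500/well) received compounds after a 5 h pre-incubation and were exposed for 23 h.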

[2] = target: Gonadotropin-releasing hormone receptor (Homo sapiens) (UniProt P30968); assay: Human gonadotropin-releasing hormone receptor (GnRHR) small molecule agonists, calcium flux assay in GnRHR-HEK293 cells (AID 1920063); also: nearly all actives have a fitted effect of over 35% in size; also: potency is read from the fitted curve at half-maximal effect
Gonadotropin-releasing hormone receptor (Homo sapiens), sequence (P30968 whole entry, looked up): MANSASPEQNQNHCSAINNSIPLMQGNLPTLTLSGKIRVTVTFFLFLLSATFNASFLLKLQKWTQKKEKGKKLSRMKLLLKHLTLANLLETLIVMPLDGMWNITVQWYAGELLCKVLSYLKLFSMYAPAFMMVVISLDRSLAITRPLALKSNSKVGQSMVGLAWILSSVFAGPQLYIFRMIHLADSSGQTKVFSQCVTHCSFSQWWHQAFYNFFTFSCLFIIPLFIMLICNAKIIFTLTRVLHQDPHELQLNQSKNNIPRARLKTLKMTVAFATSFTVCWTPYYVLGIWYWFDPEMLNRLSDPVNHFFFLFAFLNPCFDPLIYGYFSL
Method in brief: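 Fluorescence kinetics (480 nm excitation, 540 nm emission; 3 min, 1 s steps) report calcium mobilisation in human GnRHR-HEK293 cells in agonist mode. Dye incubation: 1 h, 37 C.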

[3] = target: KiSS-1 receptor (Homo sapiens) (UniProt Q969F8); assay: Human kisspeptin (KISS1R) small molecule agonists, calcium flux assay in KISS1R-HEK293 cells (AID 1920064; active = well fitted curve in the direction sought with a large enough effect in the repeat runs; an effect the other way counts as inactive or inconclusive; also: potency is read from the fitted curve at half-maximal effect)
KiSS-1 receptor (Homo sapiens), sequence (Q969F8 whole entry, looked up): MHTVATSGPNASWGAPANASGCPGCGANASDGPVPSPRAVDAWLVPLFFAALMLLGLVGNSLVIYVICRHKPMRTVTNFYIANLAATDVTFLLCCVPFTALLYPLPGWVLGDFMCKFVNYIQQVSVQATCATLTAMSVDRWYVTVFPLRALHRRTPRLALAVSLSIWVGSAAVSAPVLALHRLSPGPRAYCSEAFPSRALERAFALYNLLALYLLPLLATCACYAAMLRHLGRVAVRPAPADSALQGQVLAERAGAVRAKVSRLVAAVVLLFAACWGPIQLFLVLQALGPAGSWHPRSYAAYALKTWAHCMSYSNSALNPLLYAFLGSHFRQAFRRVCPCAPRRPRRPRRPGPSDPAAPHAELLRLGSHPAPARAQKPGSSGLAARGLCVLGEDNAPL
Method in brief: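 Measures KISS1R agonism through calcium-sensitive dye fluorescence in stably transfected HEK293 cells, read for 3 min after pin-tool compound delivery; 15-point titrations in triplicate.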

[4] = G protein-coupled receptor (GPCR) small molecule agonists, calcium flux assay: HEK293 wild type cell line counter screen (AID 1920065); also: potency is read from the fitted curve at half-maximal effect
Method in brief: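 Readout: fluorescence at 480 nm excitation/540 nm emission, sampled at 1 s intervals for 3 min. Cells had been cultured 18 h, then dye-loaded 1 h at 37 C before compound or ATP addition.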

[5] = p53 small molecule agonists, cell-based qHTS assay with human liver microsomes (AID 1963577);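 also: p53 response element beta-lactamase reporter cells with liver microsomes plus NADPH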
Method in brief: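 With metabolic activation: human liver microsomes (0.5 mg/mL final) plus NADPH (0.5 mg/mL final) added alongside compounds to p53RE-bla cells; 16 h 37 C exposure; beta-lactamase read by LiveBLAzer fluorescence.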

[6] = p53 small molecule agonists, cell-based qHTS assay with rat liver microsomes (AID 1963578)
Method in brief: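 Metabolic activation by rat liver microsomes and NADPH, each 0.5 mg/mL final, added right after compounds to p53RE-bla reporter cells (4,000/well, plated 5 h earlier). 16 h at 37 C, then LiveBLAzer substrate for 2 h at room temperature in the dark; fluorescence read-out.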

[7] = p53 small molecule agonists, cell-based qHTS assay with rat liver microsomes: qHTS cell viability counter screen (AID 1963580); also: nearly all actives have a fitted effect of over 45% in size
Method in brief: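 p53RE-bla HCT-116 cells were exposed 16 h at 37 C to compounds with rat liver microsomes (0.5 mg/mL) and NADPH (0.5 mg/mL). Viability was measured in the same wells as ATP content by CellTiter-Glo luminescence.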

[8] = p53 small molecule agonists, cell-based qHTS assay: qHTS cell viability counter screen (AID 1963581); also: nearly all actives have a fitted effect of over 45% in size
Method in brief: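 In the same plates used for the p53 bla reporter, HCT-116 cells given compounds for 16 h at 37 C received CellTiter-Glo; luminescence was recorded 30 min later at room temperature.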

[9] = p53 small molecule agonists, cell-based qHTS assay (AID 1963582; active = well fitted activation curve with a large enough effect in the signal ratio in the repeat runs, not every such curve was filed as active; the % refers to the signal ratio)
Method in brief: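 Compounds are pin-transferred in DMSO onto p53RE-bla cells and incubated 16 h at 37 C. The B/G FRET beta-lactamase substrate is then applied for 2 h at RT and fluorescence recorded.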

[10] = target: 5-hydroxytryptamine receptor 2A (Homo sapiens) (UniProt P28223); assay: 5-hydroxytryptamine receptor 2A (HTR2A) small molecule antagonists, cell-based qHTS assay (AID 1963586); also: nearly all actives have a fitted effect of over 45% in size
5-hydroxytryptamine receptor 2A (Homo sapiens), sequence (P28223 whole entry, looked up): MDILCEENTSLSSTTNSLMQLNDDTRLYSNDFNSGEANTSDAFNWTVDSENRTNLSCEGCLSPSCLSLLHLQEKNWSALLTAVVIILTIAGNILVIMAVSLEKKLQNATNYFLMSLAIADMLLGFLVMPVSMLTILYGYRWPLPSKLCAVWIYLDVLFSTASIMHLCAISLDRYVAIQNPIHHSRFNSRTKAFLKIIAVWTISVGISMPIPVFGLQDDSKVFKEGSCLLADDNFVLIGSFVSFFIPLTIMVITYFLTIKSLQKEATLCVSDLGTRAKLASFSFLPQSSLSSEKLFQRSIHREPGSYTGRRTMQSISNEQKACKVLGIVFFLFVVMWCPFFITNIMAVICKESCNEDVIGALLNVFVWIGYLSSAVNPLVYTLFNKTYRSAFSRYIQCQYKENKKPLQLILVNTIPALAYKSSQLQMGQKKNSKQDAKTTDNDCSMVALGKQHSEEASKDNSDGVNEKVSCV
Method in brief: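 Antagonist-mode intracellular calcium assay: DOI (4 nM) added after 5 min compound pre-incubation at room temperature to dye-loaded HTR2A-CHO cells. Fluorescence followed for 3 min, sampled every second.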

[11] = target: 5-hydroxytryptamine receptor 2A (Homo sapiens) (UniProt P28223); assay: 5-hydroxytryptamine receptor 2A (HTR2A) small molecule agonists, cell-based qHTS assay (AID 1963587); also: nearly all actives have a fitted effect of over 30% in size; also: potency is read from the fitted curve at half-maximal effect
Method in brief: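 CHO cells stably expressing human HTR2A, plated 18 h, loaded with calcium dye 1 h at 37 C. Agonist mode: compounds added and intracellular calcium fluorescence recorded kinetically for 2 min at 1 sec intervals.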

[12] = target: Muscarinic acetylcholine receptor M1 (Homo sapiens) (UniProt P11229); assay: Cholinergic receptor muscarinic 1 (CHRM1) small molecule antagonists, cell-based qHTS assay (AID 1963588); also: nearly all actives have a fitted effect of over 40% in size
Muscarinic acetylcholine receptor M1 (Homo sapiens), sequence (P11229 whole entry, looked up): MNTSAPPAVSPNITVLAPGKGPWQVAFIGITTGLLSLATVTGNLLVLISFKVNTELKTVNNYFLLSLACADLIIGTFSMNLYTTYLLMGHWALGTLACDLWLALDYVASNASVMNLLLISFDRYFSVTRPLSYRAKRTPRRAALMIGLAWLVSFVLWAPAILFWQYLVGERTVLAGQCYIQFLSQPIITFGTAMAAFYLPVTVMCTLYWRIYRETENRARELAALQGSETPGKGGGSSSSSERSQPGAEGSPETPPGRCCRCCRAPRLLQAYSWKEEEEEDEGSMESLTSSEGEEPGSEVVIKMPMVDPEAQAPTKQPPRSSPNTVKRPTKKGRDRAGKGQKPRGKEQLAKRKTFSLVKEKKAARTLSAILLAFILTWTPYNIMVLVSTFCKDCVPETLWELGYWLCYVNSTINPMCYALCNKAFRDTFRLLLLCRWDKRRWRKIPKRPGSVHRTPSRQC
Method in brief: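 CHRM1-CHO calcium-flux assay, antagonist mode. Cells were seeded 18 h, dye-loaded 1 h at 37 C and given compound for 5 min at RT, then acetylcholine was added at 50nM. FDSS fluorescence was read 3 min; 15 concentrations, three runs.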

[13] = target: Muscarinic acetylcholine receptor M1 (Homo sapiens) (UniProt P11229); assay: Cholinergic receptor muscarinic 1 (CHRM1) small molecule agonists, cell-based qHTS assay (AID 1963589); also: nearly all actives have a fitted effect of over 35% in size; also: potency is read from the fitted curve at half-maximal effect
Method in brief: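 Each compound was tested at 15 concentrations across three independent runs on dye-loaded CHO cells stably expressing human CHRM1, reading intracellular calcium fluorescence kinetically at 1 sec intervals.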

[14] = cAMP Responsive Elements (CRE) small molecule agonists, cell-based qHTS assay (AID 1963590)
Method in brief: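 Cell line: CRE-bla HEK 293T; medium DMEM/10% dialyzed FBS/0.1 mM NEAA/1 mM pyruvate/25 mM HEPES; 3 h compound exposure; beta-lactamase FRET readout after 2 h substrate loading at RT.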

[15] = cAMP Responsive Elements (CRE) small molecule antagonists, cell-based qHTS assay (AID 1963591; active = well fitted inhibition curve with a large enough effect in the signal ratio in the repeat runs, not every such curve was filed as active; the % refers to the signal ratio)
Method in brief: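 Inhibition of NKH477-driven (0.25 uM final) CRE-beta-lactamase signal in HEK293T cells, 3 h compound exposure at 37 °C, detected by FRET substrate fluorescence.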

[16] = target: D(2) dopamine receptor (Homo sapiens) (UniProt P14416); assay: Dopamine D2 receptor (DRD2) small molecule agonists, cell-based qHTS assay (AID 1963594); also: nearly all actives have a fitted effect of over 35% in size; also: potency is read from the fitted curve at half-maximal effect
D(2) dopamine receptor (Homo sapiens), sequence (P14416 whole entry, looked up): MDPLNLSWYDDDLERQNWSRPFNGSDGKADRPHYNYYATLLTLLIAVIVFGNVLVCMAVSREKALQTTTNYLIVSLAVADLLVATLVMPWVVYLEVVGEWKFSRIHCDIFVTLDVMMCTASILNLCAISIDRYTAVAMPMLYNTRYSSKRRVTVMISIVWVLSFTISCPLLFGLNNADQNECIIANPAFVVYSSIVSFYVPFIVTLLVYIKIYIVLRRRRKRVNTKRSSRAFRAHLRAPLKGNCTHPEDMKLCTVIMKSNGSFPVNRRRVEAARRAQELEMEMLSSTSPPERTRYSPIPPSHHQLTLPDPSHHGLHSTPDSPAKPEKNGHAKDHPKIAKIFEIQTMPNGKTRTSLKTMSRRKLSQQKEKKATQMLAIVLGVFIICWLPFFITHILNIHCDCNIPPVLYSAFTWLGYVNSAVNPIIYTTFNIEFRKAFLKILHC
Method in brief: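 HEK293 cells stably expressing human DRD2, pre-treated with PDE inhibitor Ro20-1724 (0.1 mM final) and compound 10 min at room temperature, then stimulated with NKH477 (200nM […]) for 30 min. cAMP read by HTRF (665/620 nm).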

[17] = p53 small molecule agonists, cell-based qHTS assay with human liver microsomes: qHTS cell viability counter screen (AID 1963579); also: nearly all actives have a fitted effect of over 45% in size
Method in brief: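 Metabolic activation used human liver microsomes and NADPH, both 0.5 mg/mL final, over 16 hours at 37 C on p53RE-bla cells (4,000/well). Cytotoxicity measured by CellTiter-Glo luminescence, 30 min at room temperature.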

[18] = target: Beta-2 adrenergic receptor (Homo sapiens) (UniProt P07550); assay: Adrenergic beta2 receptor (ADRB2) small molecule antagonists, cell-based qHTS assay (AID 1963592); also: series mostly up to about 92 µM; nearly all actives have a fitted effect of over 50% in size
Beta-2 adrenergic receptor (Homo sapiens), sequence (P07550 whole entry, looked up): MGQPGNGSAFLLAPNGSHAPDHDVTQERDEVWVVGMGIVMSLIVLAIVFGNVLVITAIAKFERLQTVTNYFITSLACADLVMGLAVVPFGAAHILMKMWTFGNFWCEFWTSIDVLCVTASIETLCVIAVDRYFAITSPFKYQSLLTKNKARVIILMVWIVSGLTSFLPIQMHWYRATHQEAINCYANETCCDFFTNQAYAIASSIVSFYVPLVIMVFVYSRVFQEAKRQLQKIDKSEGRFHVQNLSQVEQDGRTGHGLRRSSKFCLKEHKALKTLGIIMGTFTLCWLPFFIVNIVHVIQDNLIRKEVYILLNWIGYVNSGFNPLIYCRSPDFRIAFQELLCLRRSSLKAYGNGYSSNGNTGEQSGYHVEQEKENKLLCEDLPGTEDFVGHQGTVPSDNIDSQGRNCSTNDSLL
Method in brief: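 Cells (CHO, stable ADRB2 overexpression) incubated 18-20hr at 37C; compounds added from DMSO; agonist mix (1nM isoproterenol, 100uM IBMX, 25uM Ro-20-1724) added; 0.5hr RT; d2-cAMP and anti-cAMP-cryptate added; 1hr RT; 665/615 nm read.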

[19] = target: D(2) dopamine receptor (Homo sapiens) (UniProt P14416); assay: Dopamine D2 receptor (DRD2) small molecule antagonists, cell-based qHTS assay (AID 1963595; active = well fitted inhibition curve with a large enough effect in the signal ratio in the repeat runs, with a control signal flat; the % refers to the signal ratio)
Method in brief: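 Stable D2 receptor HEK293 line, 24 h after seeding. Compound preincubated 10 min, then quinpirole (12 nM) with forskolin analogue NKH477 (200 nM), 30 min, room temperature. Detection by time-resolved FRET of cAMP.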

[20] = target: Beta-2 adrenergic receptor (Homo sapiens) (UniProt P07550); assay: Adrenergic beta2 receptor (ADRB2) small molecule agonists, cell-based qHTS assay (AID 1963593);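 also: CHO cells stably overexpressing human ADRB2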
Method in brief: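 CHO cells stably over-expressing ADRB2 were plated overnight at 37C, then dosed with compounds plus a stimulation mix containing 100uM IBMX and 25uM Ro-20-1724 for 0.5hr at room temperature. cAMP was measured by HTRF competition, 1hr.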

CCN(CC)c1ccc2c(-c3ccccc3C(=O)O)c3ccc(=[N+](CC)CC)cc-3oc2c1
Potency [1]: 15.4 µM (active)
Potency [2]: 34.7 µM (active)
Potency [3]: 49 µM (active)
Potency [4]: 34.7 µM (active)
Potency [5]: inactive
Potency [6]: inactive
Potency [7]: inactive
Potency [8]: inactive
Potency [9]: inactive
Potency [10]: inactive
Potency [11]: 49 µM (active)
Potency [12]: inactive
Potency [13]: 43.6 µM (active)
Potency [14]: inactive
Potency [15]: inactive
Potency [16]: 58.8 µM (active)

C/C=C/C=C/CO
Potency [1]: inactive
Potency [2]: inactive
Potency [3]: inactive
Potency [4]: inactive
Potency [5]: inactive
Potency [6]: inactive
Potency [17]: inactive
Potency [8]: inactive
Potency [10]: inactive
Potency [11]: inactive
Potency [12]: inactive
Potency [13]: inactive
Potency [15]: inactive
Potency [18]: inactive
Potency [19]: inactive

COC(C)(C)CC(C)=O
Potency [1]: inactive
Potency [2]: inactive
Potency [3]: inactive
Potency [4]: inactive
Potency [5]: inactive
Potency [6]: inactive
Potency [7]: inactive
Potency [8]: inactive
Potency [9]: inactive
Potency [10]: inactive
Potency [11]: inactive
Potency [13]: inactive
Potency [14]: inactive
Potency [15]: inactive
Potency [18]: inactive
Potency [20]: inactive
Potency [16]: inactive
Potency [19]: inactive

COC(=O)CCCCCCCC(=O)OC
Potency [1]: inactive
Potency [2]: inactive
Potency [3]: inactive
Potency [4]: inactive
Potency [5]: inactive
Potency [6]: inactive
Potency [7]: inactive
Potency [8]: inactive
Potency [9]: inactive
Potency [10]: inactive
Potency [11]: inactive
Potency [12]: inactive
Potency [13]: inactive
Potency [14]: inactive
Potency [15]: inactive
Potency [18]: inactive
Potency [20]: inactive
Potency [16]: inactive
Potency [19]: inactive

O=[N+]([O-])c1cccc(S(=O)(=O)O)c1
Potency [1]: inactive
Potency [2]: inactive
Potency [3]: inactive
Potency [4]: inactive
Potency [5]: inactive
Potency [6]: inactive
Potency [17]: inactive
Potency [8]: inactive
Potency [9]: inactive
Potency [10]: inactive
Potency [11]: inactive
Potency [12]: inactive
Potency [13]: inactive
Potency [18]: inactive
Potency [20]: inactive
Potency [19]: inactive

O=C(C(=O)c1ccc(Br)cc1)c1ccc(Br)cc1
activity change, negative = cytotoxicity [1]: -1.93% [at 19 µM]
activity change [2]: 0.0439% [at 11.8 µM, stronger effect = higher value]
activation [3]: 0.431% [at 15.8 µM]
activation [4]: -0.382% [at 11.8 µM]
activation [5]: -9.98% [at 13.5 µM]
activation [6]: -6.75% [at 13.6 µM]
activity change, negative = cytotoxicity [17]: -13.3% [at 13.5 µM]
activity change, negative = cytotoxicity [8]: -2.62% [at 13.5 µM]
activity, negative = inhibition [10]: 10.2% [at 12.7 µM]
activation [11]: 2.38% [at 15.9 µM]
activity, negative = inhibition [12]: 5.04% [at 12.6 µM]
activation [13]: -0.452% [at 15.8 µM]
activation [14]: -0.367% [at 19 µM]
activity change, negative = inhibition [15]: -9.38% [at 18.9 µM]
activation [16]: -0.026% [at 19 µM]

Sc1nc(S)nc(S)n1
Potency [1]: inactive
Potency [2]: inactive
Potency [3]: inactive
Potency [4]: inactive
Potency [5]: inactive
Potency [6]: inactive
Potency [7]: inactive
Potency [8]: inactive
Potency [9]: inactive
Potency [10]: inactive
Potency [11]: inactive
Potency [12]: inactive
Potency [13]: inactive
Potency [14]: inactive
Potency [15]: inactive
Potency [18]: inactive
Potency [20]: inactive
Potency [16]: inactive
Potency [19]: inactive

O=C(O)c1ccccc1C(=O)OCc1ccccc1
Potency [1]: inactive
Potency [2]: inactive
Potency [3]: inactive
Potency [4]: inactive
Potency [5]: inactive
Potency [6]: inactive
Potency [17]: inactive
Potency [8]: inactive
Potency [9]: inactive
Potency [11]: inactive
Potency [12]: inactive
Potency [13]: inactive
Potency [15]: inactive
Potency [18]: inactive
Potency [16]: inactive
Potency [19]: inactive
